Experimental data published in article PMC7862700, “An all-to-all approach to the identification of sequence-specific readers for epigenetic DNA modifications on cytosine”.

Assays:
Experiment in all cases: DAPPL (digital affinity profiling via proximity ligation, sequencing); 10 mM Tris-HCl pH 7.5, 50 mM NaCl, 1 mM DTT, 4% glycerol, room temperature, 30 min; GST-TFs on glutathione beads, 16-mer random dsDNA library, 0.1% formaldehyde crosslink after washing; high values mean tight binding
FEV = molecular target: T1, FEV (Homo sapiens, UniProt Q99581 1-238); settings: protein: recombinant; tags: N-terminal GST; dsDNA, one strand shown
T1 sequence: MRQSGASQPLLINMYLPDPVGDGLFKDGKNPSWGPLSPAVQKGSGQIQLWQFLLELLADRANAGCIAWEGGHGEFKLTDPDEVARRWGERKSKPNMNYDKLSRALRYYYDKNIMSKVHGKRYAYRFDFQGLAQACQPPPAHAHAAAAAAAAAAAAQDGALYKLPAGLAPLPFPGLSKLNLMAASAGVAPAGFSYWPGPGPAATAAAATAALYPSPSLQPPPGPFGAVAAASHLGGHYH
In short: (§1)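 The binding signal reported is, for every hexamer, its read frequency for a factor over its read frequency for the tag-only sample. Reads came from pools of yeast-expressed, GST-fused human transcription factors on glutathione beads, barcoded with DNA and mixed with that sample, which were incubated with 200 nmole of a random double-stranded 16-mer DNA library in Tris/NaCl/DTT/glycerol buffer at room temperature for 30 min. After washing, the pools were crosslinked with 0.1% formaldehyde, proximity-ligated with BsaI/T4 ligase for 1 h at 37 °C, PCR-amplified and sequenced on an Illumina NextSeq500.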

ETV5 = ETV5 (Homo sapiens, UniProt P41161 1-510); settings: protein: recombinant; tags: N-terminal GST; dsDNA, one strand shown
ETV5, sequence (P41161 whole entry): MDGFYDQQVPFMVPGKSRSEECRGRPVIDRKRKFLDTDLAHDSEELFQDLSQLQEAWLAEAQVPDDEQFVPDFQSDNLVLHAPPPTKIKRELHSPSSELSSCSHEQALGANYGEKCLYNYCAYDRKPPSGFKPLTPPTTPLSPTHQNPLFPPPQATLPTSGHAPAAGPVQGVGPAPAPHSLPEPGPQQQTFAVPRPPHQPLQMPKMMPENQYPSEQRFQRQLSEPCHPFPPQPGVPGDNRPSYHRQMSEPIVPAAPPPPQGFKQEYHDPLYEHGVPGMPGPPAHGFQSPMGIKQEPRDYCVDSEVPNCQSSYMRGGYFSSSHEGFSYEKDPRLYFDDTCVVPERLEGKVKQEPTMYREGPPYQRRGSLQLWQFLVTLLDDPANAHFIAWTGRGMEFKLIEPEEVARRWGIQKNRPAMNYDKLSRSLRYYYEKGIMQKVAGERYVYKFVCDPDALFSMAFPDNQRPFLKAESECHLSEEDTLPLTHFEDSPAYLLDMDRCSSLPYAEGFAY
In short: as §1

HSF1 = HSF1 (Homo sapiens, UniProt Q00613 1-529); settings: protein: recombinant; tags: N-terminal GST; chain copies: 3; dsDNA, one strand shown
HSF1, sequence (Q00613 whole entry): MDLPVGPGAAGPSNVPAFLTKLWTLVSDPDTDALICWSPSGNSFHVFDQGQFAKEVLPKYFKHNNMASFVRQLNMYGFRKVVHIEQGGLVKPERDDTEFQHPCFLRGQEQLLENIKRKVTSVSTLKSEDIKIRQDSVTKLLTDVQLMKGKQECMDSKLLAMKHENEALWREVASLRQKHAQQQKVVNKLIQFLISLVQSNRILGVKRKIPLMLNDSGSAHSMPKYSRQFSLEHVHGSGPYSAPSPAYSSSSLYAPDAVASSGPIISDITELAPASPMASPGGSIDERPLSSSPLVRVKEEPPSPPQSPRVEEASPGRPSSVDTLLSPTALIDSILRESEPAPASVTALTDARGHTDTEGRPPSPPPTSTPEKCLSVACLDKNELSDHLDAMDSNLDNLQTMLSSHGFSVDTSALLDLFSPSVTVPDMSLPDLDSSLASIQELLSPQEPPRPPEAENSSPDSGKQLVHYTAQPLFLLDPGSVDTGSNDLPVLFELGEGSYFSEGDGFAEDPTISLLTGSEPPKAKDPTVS
In short: as §1

SPIC = molecular target: T2, SPIC (Homo sapiens, UniProt Q8N5J4 1-248); settings: protein: recombinant; tags: N-terminal GST; dsDNA, one strand shown
T2 sequence: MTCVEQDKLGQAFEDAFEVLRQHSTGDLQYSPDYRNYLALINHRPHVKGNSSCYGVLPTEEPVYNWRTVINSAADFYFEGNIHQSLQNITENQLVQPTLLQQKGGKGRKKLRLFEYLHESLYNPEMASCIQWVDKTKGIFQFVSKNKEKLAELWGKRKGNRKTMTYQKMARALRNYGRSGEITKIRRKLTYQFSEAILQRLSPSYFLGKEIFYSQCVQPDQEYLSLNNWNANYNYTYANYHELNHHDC
In short: as §1

ELF4 = ELF4 (Homo sapiens, UniProt Q99607 1-663); settings: protein: recombinant; tags: N-terminal GST; dsDNA, one strand shown
ELF4, sequence (Q99607 whole entry): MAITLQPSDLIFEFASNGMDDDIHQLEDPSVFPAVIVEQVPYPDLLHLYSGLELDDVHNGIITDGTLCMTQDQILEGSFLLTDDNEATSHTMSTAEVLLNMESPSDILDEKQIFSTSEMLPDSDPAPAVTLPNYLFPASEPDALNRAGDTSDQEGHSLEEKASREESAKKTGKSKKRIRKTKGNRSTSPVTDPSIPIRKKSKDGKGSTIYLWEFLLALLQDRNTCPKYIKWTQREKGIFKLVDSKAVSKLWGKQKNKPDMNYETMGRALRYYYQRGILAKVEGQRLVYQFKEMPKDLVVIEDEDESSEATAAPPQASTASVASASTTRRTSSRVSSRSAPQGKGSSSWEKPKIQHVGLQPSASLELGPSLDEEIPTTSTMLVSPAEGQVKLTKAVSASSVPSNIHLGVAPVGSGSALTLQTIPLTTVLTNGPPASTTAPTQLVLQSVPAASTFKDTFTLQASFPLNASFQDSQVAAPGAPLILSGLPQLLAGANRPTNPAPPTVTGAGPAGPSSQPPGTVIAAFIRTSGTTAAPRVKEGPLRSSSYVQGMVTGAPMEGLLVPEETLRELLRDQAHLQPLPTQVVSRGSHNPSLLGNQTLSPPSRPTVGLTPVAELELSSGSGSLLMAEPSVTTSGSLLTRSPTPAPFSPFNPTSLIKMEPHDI
In short: as §1

ELK4 = molecular target: T3, ELK4 (Homo sapiens, UniProt P28324-2 1-405); settings: protein: recombinant; tags: N-terminal GST; dsDNA, one strand shown
T3 sequence: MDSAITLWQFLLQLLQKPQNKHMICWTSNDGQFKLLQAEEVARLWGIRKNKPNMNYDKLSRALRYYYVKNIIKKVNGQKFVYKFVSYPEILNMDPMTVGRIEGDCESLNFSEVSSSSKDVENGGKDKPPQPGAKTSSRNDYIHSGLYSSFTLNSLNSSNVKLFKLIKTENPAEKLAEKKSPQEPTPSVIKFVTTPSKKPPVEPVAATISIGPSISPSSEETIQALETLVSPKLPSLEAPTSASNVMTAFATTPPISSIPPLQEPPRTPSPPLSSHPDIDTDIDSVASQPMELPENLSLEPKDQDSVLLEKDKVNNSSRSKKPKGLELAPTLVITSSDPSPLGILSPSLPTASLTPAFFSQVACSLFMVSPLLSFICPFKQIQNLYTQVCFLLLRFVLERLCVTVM
In short: as §1

ETV2 = molecular target: T4, ETV2 (Homo sapiens, UniProt O00321 1-342); settings: protein: recombinant; tags: N-terminal GST; dsDNA, one strand shown
T4 sequence: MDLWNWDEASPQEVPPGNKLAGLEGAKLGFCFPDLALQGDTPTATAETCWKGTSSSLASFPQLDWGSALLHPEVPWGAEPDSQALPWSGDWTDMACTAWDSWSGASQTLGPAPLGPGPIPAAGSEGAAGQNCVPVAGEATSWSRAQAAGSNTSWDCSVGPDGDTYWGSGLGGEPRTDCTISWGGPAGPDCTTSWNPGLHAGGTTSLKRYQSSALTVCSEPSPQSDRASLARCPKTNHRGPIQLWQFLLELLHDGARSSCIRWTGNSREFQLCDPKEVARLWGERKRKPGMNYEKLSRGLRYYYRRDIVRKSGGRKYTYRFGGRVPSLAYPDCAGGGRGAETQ
In short: as §1

ELF3 = molecular target: T5, ELF3 (Homo sapiens, UniProt P78545 1-371); settings: protein: recombinant; tags: N-terminal GST; dsDNA, one strand shown
T5 sequence: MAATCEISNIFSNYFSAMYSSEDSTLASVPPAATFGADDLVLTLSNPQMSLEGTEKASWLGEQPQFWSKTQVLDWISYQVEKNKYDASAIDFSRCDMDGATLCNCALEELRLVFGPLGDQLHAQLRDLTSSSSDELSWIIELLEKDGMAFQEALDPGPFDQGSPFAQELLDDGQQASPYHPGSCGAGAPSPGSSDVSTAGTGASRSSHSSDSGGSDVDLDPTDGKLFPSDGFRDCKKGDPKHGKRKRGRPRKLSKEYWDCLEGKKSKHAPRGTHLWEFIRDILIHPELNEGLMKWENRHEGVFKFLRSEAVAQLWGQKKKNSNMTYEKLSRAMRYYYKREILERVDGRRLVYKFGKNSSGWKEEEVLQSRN
In short: as §1

CRX = CRX (Homo sapiens, UniProt O43186 1-299); settings: protein: recombinant; tags: N-terminal GST; dsDNA, one strand shown
CRX, sequence (O43186 whole entry): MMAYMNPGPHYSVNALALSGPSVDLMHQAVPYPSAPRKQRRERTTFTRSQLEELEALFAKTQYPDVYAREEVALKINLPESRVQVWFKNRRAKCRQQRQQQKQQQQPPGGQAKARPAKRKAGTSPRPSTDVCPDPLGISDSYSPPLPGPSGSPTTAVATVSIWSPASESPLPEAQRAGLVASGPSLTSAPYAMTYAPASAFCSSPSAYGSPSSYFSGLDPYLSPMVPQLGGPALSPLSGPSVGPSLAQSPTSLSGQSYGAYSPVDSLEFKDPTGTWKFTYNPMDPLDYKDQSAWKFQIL
In short: as §1

ETV1 = ETV1 (Homo sapiens, UniProt P50549 1-477); settings: protein: recombinant; tags: N-terminal GST; dsDNA, one strand shown
ETV1, sequence (P50549 whole entry): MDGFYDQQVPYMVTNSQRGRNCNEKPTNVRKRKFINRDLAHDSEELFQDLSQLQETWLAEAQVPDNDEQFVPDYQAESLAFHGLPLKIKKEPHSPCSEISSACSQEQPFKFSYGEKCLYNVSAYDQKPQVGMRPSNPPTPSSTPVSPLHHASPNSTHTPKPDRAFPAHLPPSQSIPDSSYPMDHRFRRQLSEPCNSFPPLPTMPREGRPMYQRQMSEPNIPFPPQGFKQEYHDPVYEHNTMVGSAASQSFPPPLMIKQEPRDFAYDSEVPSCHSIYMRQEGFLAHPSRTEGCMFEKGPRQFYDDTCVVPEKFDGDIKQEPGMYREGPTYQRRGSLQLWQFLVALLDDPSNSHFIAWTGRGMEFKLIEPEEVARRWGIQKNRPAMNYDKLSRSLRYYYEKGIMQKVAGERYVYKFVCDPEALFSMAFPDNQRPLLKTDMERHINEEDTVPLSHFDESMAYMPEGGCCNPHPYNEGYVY
In short: as §1

ERF = molecular target: T6, ERF (Homo sapiens, UniProt P50548 1-548); settings: protein: recombinant; tags: N-terminal GST; dsDNA, one strand shown
T6 sequence: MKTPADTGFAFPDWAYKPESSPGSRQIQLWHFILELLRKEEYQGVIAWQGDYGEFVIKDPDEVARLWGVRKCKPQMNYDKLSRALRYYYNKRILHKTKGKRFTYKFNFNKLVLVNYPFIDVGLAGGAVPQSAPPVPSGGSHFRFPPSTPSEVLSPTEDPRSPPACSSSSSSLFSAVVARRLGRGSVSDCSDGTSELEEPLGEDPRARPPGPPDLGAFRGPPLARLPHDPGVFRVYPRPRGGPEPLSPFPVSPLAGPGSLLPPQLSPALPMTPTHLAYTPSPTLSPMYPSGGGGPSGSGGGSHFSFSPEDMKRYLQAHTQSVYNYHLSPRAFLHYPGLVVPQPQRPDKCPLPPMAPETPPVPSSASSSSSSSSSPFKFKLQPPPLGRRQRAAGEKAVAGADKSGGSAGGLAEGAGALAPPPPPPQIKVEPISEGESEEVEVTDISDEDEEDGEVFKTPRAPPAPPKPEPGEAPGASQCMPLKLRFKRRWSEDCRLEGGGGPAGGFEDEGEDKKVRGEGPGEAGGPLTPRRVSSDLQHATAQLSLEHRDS
In short: as §1

ETV3L = molecular target: T7, ETV3L (Homo sapiens, UniProt Q6ZN32 1-361); settings: protein: recombinant; tags: N-terminal GST; dsDNA, one strand shown
T7 sequence: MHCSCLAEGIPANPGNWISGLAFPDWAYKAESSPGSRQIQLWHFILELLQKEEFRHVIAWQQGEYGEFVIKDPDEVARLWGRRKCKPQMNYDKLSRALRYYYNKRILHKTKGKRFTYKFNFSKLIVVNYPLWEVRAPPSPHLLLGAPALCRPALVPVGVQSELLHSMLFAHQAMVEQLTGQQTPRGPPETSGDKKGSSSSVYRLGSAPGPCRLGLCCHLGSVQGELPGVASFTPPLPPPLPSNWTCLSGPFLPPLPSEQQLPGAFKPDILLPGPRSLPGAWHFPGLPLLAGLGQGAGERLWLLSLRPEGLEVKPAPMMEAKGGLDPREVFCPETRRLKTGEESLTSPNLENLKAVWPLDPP
In short: as §1

ETS2 = molecular target: T8, ETS2 (Homo sapiens, UniProt P15036 1-469); settings: protein: recombinant; tags: N-terminal GST; dsDNA, one strand shown
T8 sequence: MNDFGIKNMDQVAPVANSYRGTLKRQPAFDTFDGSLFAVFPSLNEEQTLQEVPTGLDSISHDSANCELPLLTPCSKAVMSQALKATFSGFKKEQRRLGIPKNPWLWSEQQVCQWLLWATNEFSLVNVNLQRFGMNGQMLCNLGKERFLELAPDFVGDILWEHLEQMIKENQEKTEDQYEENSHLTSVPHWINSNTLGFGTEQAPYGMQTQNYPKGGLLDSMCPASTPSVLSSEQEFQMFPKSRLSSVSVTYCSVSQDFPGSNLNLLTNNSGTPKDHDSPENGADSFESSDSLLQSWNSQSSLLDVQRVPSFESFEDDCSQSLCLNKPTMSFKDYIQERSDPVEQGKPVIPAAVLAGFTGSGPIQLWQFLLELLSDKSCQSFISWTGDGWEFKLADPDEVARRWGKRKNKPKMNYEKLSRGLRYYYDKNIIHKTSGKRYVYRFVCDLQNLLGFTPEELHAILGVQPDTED
In short: as §1

SPDEF = molecular target: T9, SPDEF (Homo sapiens, UniProt O95238 1-335); settings: protein: recombinant; tags: N-terminal GST; dsDNA, one strand shown
T9 sequence: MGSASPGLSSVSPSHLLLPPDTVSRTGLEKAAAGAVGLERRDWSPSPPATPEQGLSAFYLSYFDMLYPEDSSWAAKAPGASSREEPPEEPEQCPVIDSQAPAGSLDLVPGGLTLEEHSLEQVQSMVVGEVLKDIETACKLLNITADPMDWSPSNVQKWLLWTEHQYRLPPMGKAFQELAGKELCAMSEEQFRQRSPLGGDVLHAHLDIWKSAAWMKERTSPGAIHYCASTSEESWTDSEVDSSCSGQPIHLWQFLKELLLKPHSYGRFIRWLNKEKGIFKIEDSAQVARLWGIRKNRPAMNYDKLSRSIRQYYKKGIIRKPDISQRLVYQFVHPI
In short: as §1

ETV7 = molecular target: T10, ETV7 (Homo sapiens, UniProt Q9Y603 1-341); settings: protein: recombinant; tags: N-terminal GST; dsDNA, one strand shown
T10 sequence: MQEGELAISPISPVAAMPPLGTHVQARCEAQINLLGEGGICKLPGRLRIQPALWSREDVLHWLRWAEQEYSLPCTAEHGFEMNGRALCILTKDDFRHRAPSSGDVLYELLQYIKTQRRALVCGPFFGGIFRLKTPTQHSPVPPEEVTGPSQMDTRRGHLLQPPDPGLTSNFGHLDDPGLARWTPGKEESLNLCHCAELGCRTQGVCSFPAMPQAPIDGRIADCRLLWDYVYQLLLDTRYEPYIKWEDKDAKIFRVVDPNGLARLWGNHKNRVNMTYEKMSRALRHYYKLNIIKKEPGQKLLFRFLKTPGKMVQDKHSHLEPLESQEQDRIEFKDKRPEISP
In short: as §1

ELF5 = molecular target: T11, ELF5 (Homo sapiens, UniProt Q9UKW6-2 1-255); settings: protein: recombinant; tags: N-terminal GST; dsDNA, one strand shown
T11 sequence: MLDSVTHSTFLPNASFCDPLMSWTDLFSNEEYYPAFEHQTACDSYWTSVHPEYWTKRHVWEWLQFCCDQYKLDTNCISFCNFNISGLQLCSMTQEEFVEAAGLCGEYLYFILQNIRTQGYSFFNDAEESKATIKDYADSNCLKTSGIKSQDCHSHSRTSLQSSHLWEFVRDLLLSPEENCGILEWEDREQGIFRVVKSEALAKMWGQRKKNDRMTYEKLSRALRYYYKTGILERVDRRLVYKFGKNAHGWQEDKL
In short: as §1

ETV3 = molecular target: T12, ETV3 (Homo sapiens, UniProt P41162-2 1-143); settings: protein: recombinant; tags: N-terminal GST; dsDNA, one strand shown
T12 sequence: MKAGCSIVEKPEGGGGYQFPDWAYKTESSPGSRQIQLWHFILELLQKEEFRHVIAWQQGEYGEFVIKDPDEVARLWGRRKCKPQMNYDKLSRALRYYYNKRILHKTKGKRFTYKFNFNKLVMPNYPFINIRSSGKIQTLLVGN
In short: as §1

ETV6 = ETV6 (Homo sapiens, UniProt P41212 1-452); settings: protein: recombinant; tags: N-terminal GST; dsDNA, one strand shown
ETV6, sequence (P41212 whole entry): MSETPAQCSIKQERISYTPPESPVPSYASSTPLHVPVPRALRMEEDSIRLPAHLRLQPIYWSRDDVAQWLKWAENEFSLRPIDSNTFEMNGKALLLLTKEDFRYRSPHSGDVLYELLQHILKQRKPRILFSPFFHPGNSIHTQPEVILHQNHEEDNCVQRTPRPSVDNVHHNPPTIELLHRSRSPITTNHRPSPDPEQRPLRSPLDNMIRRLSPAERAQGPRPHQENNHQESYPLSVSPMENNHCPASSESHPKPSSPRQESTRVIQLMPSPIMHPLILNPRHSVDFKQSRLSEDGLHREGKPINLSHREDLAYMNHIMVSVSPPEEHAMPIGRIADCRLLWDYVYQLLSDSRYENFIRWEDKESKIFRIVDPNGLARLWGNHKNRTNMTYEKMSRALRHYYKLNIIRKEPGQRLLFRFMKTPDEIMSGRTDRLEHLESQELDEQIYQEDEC
In short: as §1

TTTATA
binding signal (FEV): 1.28 fold enrichment (6-mer frequency, TF over GST control)
binding signal (ETV5): 1.24 fold enrichment (6-mer frequency, TF over GST control)
binding signal (HSF1): 1.54 fold enrichment (6-mer frequency, TF over GST control)
binding signal (SPIC): 1.37 fold enrichment (6-mer frequency, TF over GST control)
binding signal (ELF4): 1.36 fold enrichment (6-mer frequency, TF over GST control)
binding signal (ELK4): 1.37 fold enrichment (6-mer frequency, TF over GST control)
binding signal (ETV2): 1.26 fold enrichment (6-mer frequency, TF over GST control)
binding signal (ELF3): 1.36 fold enrichment (6-mer frequency, TF over GST control)
binding signal (CRX): 2.05 fold enrichment (6-mer frequency, TF over GST control)
binding signal (ETV1): 1.31 fold enrichment (6-mer frequency, TF over GST control)
binding signal (ERF): 1.4 fold enrichment (6-mer frequency, TF over GST control)
binding signal (ETV3L): 1.42 fold enrichment (6-mer frequency, TF over GST control)
binding signal (ETS2): 1.4 fold enrichment (6-mer frequency, TF over GST control)
binding signal (SPDEF): 1.3 fold enrichment (6-mer frequency, TF over GST control)
binding signal (ETV7): 1.43 fold enrichment (6-mer frequency, TF over GST control)
binding signal (ELF5): 1.27 fold enrichment (6-mer frequency, TF over GST control)
binding signal (ETV3): 1.32 fold enrichment (6-mer frequency, TF over GST control)
binding signal (ETV6): 1.38 fold enrichment (6-mer frequency, TF over GST control)
